Source: PubChem BioAssay AID1159580 (chemical genetic matrix, 2015)
Where “and” joins values, the source holds several entries; their conditions need not be identical. Equal entries are not always repeated. Among all 5,500 compounds or so, about 2,000 (36%) were called active. Inconclusive results (about 18%) are left out. The list shows a part of the results. Values without a mark were called inactive. Rule as the data show it: active = normalized growth mostly below about 0.91 (no sharp cut-off); inconclusive = no clear call, values can overlap the other calls; inactive = mostly above about 0.92.

Experiment: chemical genetic growth profiling, strain panel (AID 1159580);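 also: tested at 20 µM; growth read once vehicle control cultures reached saturation at 30 °C; 1 = growth at the plate median or of vehicle wells; lower values mean less growth of the strain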
Details: S. cerevisiae deletion strains, growth OD

Structure (SMILES): O=C1C=CC(=O)c2c(O)cccc21
- normalized growth (locus YAL021C, strain ccr4, active compounds read low): 1.01
- normalized growth (locus YAL026C, strain drs2, active compounds read low): 0.951
- normalized growth (locus YAL030W, strain snc1, active compounds read low): 0.965
- normalized growth (locus YBL061C, strain skt5, active compounds read low): 0.976
- normalized growth (locus YBR009C, strain hhf1, active compounds read low): 0.966
- normalized growth (locus YBR021W, strain FUR4, active compounds read low): 1.09
- normalized growth (locus YBR023C, strain chs3, active compounds read low): 0.973
- normalized growth (locus YBR171W, strain sec66, active compounds read low): 1
- normalized growth (locus YBR229C, strain ROT2, active compounds read low): 0.955
- normalized growth (locus YBR231C, strain swc5, active compounds read low): 0.876 (active)
- normalized growth (locus YBR279W, strain paf1, active compounds read low): 0.974
- normalized growth (locus YCL011C, strain gbp2, active compounds read low): 0.978
- normalized growth (locus YCL016C, strain dcc1, active compounds read low): 0.975
- normalized growth (locus YCL029C, strain bik1, active compounds read low): 0.983
- normalized growth (locus YCL069W, strain vba3, active compounds read low): 0.971
- normalized growth (locus YCR088W, strain abp1, active compounds read low): 0.981
- normalized growth (locus YDL005C, strain med2, active compounds read low): 1
- normalized growth (locus YDL035C, strain GPR1, active compounds read low): 0.993
- normalized growth (locus YDL040C, strain nat1, active compounds read low): 1
- normalized growth (locus YDL074C, strain BRE1, active compounds read low): 1.02
- normalized growth (locus YDL101C, strain DUN1, active compounds read low): 0.966
- normalized growth (locus YDL134C, strain PPH21, active compounds read low): 0.967
- normalized growth (locus YDL185W, strain tfp1, active compounds read low): 0.961
- normalized growth (locus YDL192W, strain arf1, active compounds read low): 0.972
- normalized growth (locus YDR001C, strain nth1, active compounds read low): 0.991
- normalized growth (locus YDR069C, strain doa4, active compounds read low): 0.956
- normalized growth (locus YDR101C, strain arx1, active compounds read low): 1.03
- normalized growth (locus YDR137W, strain rgp1, active compounds read low): 0.708 (active)
- normalized growth (locus YDR159W, strain sac3, active compounds read low): 0.838 (active)
- normalized growth (locus YDR162C, strain NBP2, active compounds read low): 0.912
- normalized growth (locus YDR195W, strain ref2): 1.03
- normalized growth (locus YDR297W, strain sur2, active compounds read low): 1.01
- normalized growth (locus YDR318W, strain mcm21, active compounds read low): 0.962
- normalized growth (locus YDR334W, strain swr1, active compounds read low): 0.879 (active)
- normalized growth (locus YDR335W, strain msn5, active compounds read low): 0.975
- normalized growth (locus YDR388W, active compounds read low): 0.99
- normalized growth (locus YDR392W, strain spt3, active compounds read low): 0.596 (active)
- normalized growth (locus YDR502C, strain sam2, active compounds read low): 1.01
- normalized growth (locus YEL003W, strain gim4, active compounds read low): 0.969
- normalized growth (locus YEL037C, strain rad23, active compounds read low): 0.973
- normalized growth (locus YEL061C, strain CIN8 (second series), active compounds read low): 0.983
- normalized growth (locus YEL061C, strain CIN8, active compounds read low): 0.982
- normalized growth (locus YER015W, strain faa2, active compounds read low): 0.956
- normalized growth (locus YER016W, strain bim1, active compounds read low): 1.02
- normalized growth (locus YER110C, active compounds read low): 0.972
- normalized growth (locus YER111C, strain swi4, active compounds read low): 1.13 [resistant] (active)
- normalized growth (locus YER155C, strain BEM2 (second series), active compounds read low): 0.766 (active)
- normalized growth (locus YER155C, strain BEM2, active compounds read low): 1
- normalized growth (locus YER167W, strain BCK2, active compounds read low): 0.984
- normalized growth (locus YFR010W, strain ubp6, active compounds read low): 0.907
- normalized growth (locus YGL078C, strain dbp3, active compounds read low): 1.04
- normalized growth (locus YGL086W, strain mad1, active compounds read low): 1.02
- normalized growth (locus YGL167C, strain pmr1, active compounds read low): 0.961
- normalized growth (locus YGL173C, strain kem1, active compounds read low): 0.938
- normalized growth (locus YGL227W, strain vid30, active compounds read low): 1.04
- normalized growth (locus YGL240W, strain doc1, active compounds read low): 0.817 (active)
- normalized growth (locus YGL248W, strain PDE1, active compounds read low): 0.955
- normalized growth (locus YGL253W, strain hxk2, active compounds read low): 0.979
- normalized growth (locus YGR078C, strain PAC10, active compounds read low): 0.958
- normalized growth (locus YGR135W, strain pre9, active compounds read low): 0.966
- normalized growth (locus YGR229C, strain SMI1, active compounds read low): 0.97
- normalized growth (locus YGR252W, strain gcn5, active compounds read low): 1.03
- normalized growth (locus YHR013C, strain ard1, active compounds read low): 0.894
- normalized growth (locus YHR027C, strain rpn1, active compounds read low): 0.954
- normalized growth (locus YHR030C, strain SLT2, active compounds read low): 0.993 and 0.875
- normalized growth (locus YHR079C, strain IRE1 (second series), active compounds read low): 0.997
- normalized growth (locus YHR079C, strain IRE1, active compounds read low): 0.972
- normalized growth (locus YHR094C, strain hxt1, active compounds read low): 1
- normalized growth (locus YHR129C, strain ARP1, active compounds read low): 0.991
- normalized growth (locus YHR142W, strain chs7, active compounds read low): 0.992
- normalized growth (locus YHR200W, strain rpn10, active compounds read low): 0.963
- normalized growth (locus YIL066C, strain RNR3, active compounds read low): 0.965
- normalized growth (locus YIL073C, strain SPO22, active compounds read low): 0.933
- normalized growth (locus YIL125W, strain kgd1, active compounds read low): 0.997
- normalized growth (locus YIR030C, strain dcg1, active compounds read low): 1
- normalized growth (locus YJL092W, strain hpr5, active compounds read low): 0.987
- normalized growth (locus YJL095W, strain BCK1 (second series), active compounds read low): 0.946
- normalized growth (locus YJL095W, strain BCK1, active compounds read low): 0.903 and 0.941
- normalized growth (locus YJL115W, strain asf1, active compounds read low): 0.969
- normalized growth (locus YJL129C, strain trk1, active compounds read low): 1.02
- normalized growth (locus YJL134W, strain LCB3, active compounds read low): 0.984
- normalized growth (locus YJL154C, strain vps35, active compounds read low): 0.974
- normalized growth (locus YJL164C, strain tpk1, active compounds read low): 0.953
- normalized growth (locus YJL166W, strain qcr8, active compounds read low): 0.935
- normalized growth (locus YJL168C, strain set2, active compounds read low): 0.988
- normalized growth (locus YJL187C, strain SWE1 (second series), active compounds read low): 0.964
- normalized growth (locus YJL187C, strain SWE1, active compounds read low): 0.987
